Screening results from PubChem BioAssay.
An excerpt weighted towards active compounds, which were near 19% of everything screened.
TDP1 cell noCPT = qHTS for Inhibitors of human tyrosyl-DNA phosphodiesterase 1 (TDP1): qHTS in cells in absence of CPT. DT40 Tdp1-/- hTDP1 cells, no CPT, ATP luminescence, 48 h. 15% of 420,000 active. AID 686978, 2013. Potency, µM (titrated, usually from 46.2 µM), without a hit: at the highest dose activity change, negative = growth inhibition, actives largely listed as inhibitors; further: potency means the concentration at half of the fitted maximal effect; nearly all actives have a fitted effect of over 55% in size
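Growth of hTDP1-complemented DT40 Tdp1-knockout cells is measured by ATP luminescence after at least 48 hr compound exposure at 37 °C, with DMSO substituting for the 20 nM CPT used in the parallel screen.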
DT40 TDP1 CPT = growth inhibition of DT40 Tdp1-/-;hTDP1 cells with camptothecin (screen for TDP1 inhibitors); Potency, µM (series often up to 46.2 µM), for the others: at the highest dose activity change, negative = growth inhibition, usual class: inhibitors; 12% of 420,000 active; chicken DT40 Tdp1-/-;hTDP1 cells + 20 nM CPT, ATP luminescence, 48 h; further: potency means the concentration at half of the fitted maximal effect; nearly all actives have a fitted effect of over 55% in size
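Chicken DT40 Tdp1-/- cells stably complemented with human TDP1 were seeded at 400 cells/well in medium containing 20 nM camptothecin, exposed to pin-transferred compounds, and grown at 37 °C for at least 48 hr. Viability was read as ATP luminescence.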
IL1B secr inh = blocks inflammasome-driven IL-1 beta release | THP-1 LPS/ATP IL-1B secretion, AlphaLISA, 16 h; active compounds read low | activity change, % at 57.5 µM | 4.7% of 360,000 active; in the data active means activity change below about -50%; inconclusive means mostly about -30% to -49%
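Secreted IL-1B measured by AlphaLISA bead assay after 16 h compound exposure of THP-1 cells; compounds (final up to 57.5 uM) added 1 h before LPS (250 ng/mL) and ATP (1.25 mM) stimulation; lower signal means less secretion.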
HT1080 IDH1KD tx = toxicity to HT-1080 IDH1 knockdown cells (counter line); HT-1080 IDH1 knockdown viability, ATP luminescence, 48 h; Potency, µM (doses to about 46.1 µM), for inactives: top-dose activity, negative = toxicity, hits mostly cytotoxic; 2% of 360,000 active; AID 686971;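 further: potency means the concentration at half of the fitted maximal effect; 0% = DMSO wells and -100% = cell-free medium wells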
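Assay cells: HT-1080 with IDH1 knockdown, 750 per well, RPMI/5% FBS. Exposure: 48 h at 37 °C following 2 h pre-incubation. Read: CellTiter-Glo luminescence; fitted concentration-response, curve class assigned.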
HT1080NT lethal = kills 2HG-producing HT-1080-NT fibrosarcoma cells; Potency, µM (doses to about 46.1 µM), for inactives: top-dose activity, negative = less viability, most hits filed as cytotoxic; AID 686970; 1.6% of 360,000 active; HT-1080-NT fibrosarcoma viability, CellTiter-Glo ATP luminescence, 48 h;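 further: NT is the 2HG producing partner of a matched IDH1 knockdown line; potency means the concentration at half of the fitted maximal effect; 0% = DMSO-treated cells and -100% = media-only wells without cells; nearly all actives have a fitted effect of over 55% in size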
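HT-1080-NT fibrosarcoma cells (2HG-overproducing), 750 cells/well in RPMI with 5% FBS, dosed after 2 h and incubated 48 h at 37C. CellTiter-Glo luminescence normalized to DMSO and no-cell wells; concentration-response curves fitted and classed.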
ELG1 repair inh = inhibitors of ELG1-dependent DNA repair in HEK293T cells. Potency, µM (highest dose often 46.1 µM), for inactives: at the highest dose activity change, negative = inhibition, actives largely listed as inhibitors. HEK293T ELG1-luciferase reporter, luminescence, 16 h; DNA damage induced by 5-fluorouridine. 2.3% of 330,000 active; further: potency means the concentration at half of the fitted maximal effect; nearly all actives have a fitted effect of over 55% in size
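Step one: seed 2,000 cells per well. Step two: pin-transfer compound or DMSO alongside 5-fluorouridine. Step three: incubate 16 hr, 37 °C, 5% CO2. Step four: add ONE-Glo, wait 30 min, read luminescence.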
* marks the source's active call; other numbers are inactive results; ? = inconclusive; . = no result shown; ! = not active in a repeat; [ ] = remark or other dose. Unless noted, the call rests on the fitted dose curve; in most records, active means well fitted curve in the direction sought with a large enough effect; inconclusive means small, poorly fitted or top-dose-only effect, or another doubt; inactive means no such curve, though single readings can be large; an effect the other way counts as inactive or inconclusive. Unless noted, on the % scale 0 is the no-effect control and ±100 the full control effect.

SMILES	TDP1 cell noCPT	DT40 TDP1 CPT	IL1B secr inh	HT1080 IDH1KD tx	HT1080NT lethal	ELG1 repair inh
Nc1nc(F)nc2c1ncn2[C@@H]1O[C@H](CO)[C@@H](O)[C@H]1O	0.16µM*	0.058µM*	-74*	0.23µM*	0.65µM*	.
COC(=O)[C@@]1(Cc2ccccc2)[C@H]2C(=O)N(Cc3ccccc3)C(=O)[C@H]2[C@H]2CN=C(SCc3ccc(C#N)cc3)N21	?	?	19	4%	12%	-22%
O=C1NC(=S)NC(=O)C1c1ccccc1	1%	0%	17	8%	17%	.
COC1=C(C)C(=O)O[C@]12C(=O)C(C)=C1CCCCN3[C@H]([C@@H]4C[C@H](C)C(=O)O4)CC[C@]132	-1%	-29%	26	7%	10%	?
CCOC(=O)C1(CCCc2ccccc2)CCN(C2CCCC2)CC1	?	18µM*	-74*	-27%	-18%	-8%
C=CCN1CC[C@]23c4c5ccc(O)c4O[C@H]2/C(=N/NC(=O)c2ccccc2)CC[C@@]3(O)[C@H]1C5	-15%	-2%	-1	0%	-5%	.
Nc1cnn(-c2ccccc2)c(=O)c1Cl	16%	7%	26	0%	1%	-15%
CC(C)COP(=O)(OCC(C)C)C(Nc1ccccc1)c1ccccc1 (centres undefined)	?	?	-58*	?	18µM*	?
COc1ccc2c3c1O[C@H]1[C@H](O)CC[C@H]4[C@@H](C2)N(C)CC[C@@]341	11%[92.5 µM]	10%[92.5 µM]	.	.	.	.
CN1Cc2cnnn2-c2ccccc2C1C#N (centres undefined)	?	-21%	0	?	-11%	.
O=C1NC(=O)C(C2CCCCCC2)C(=O)N1	-10%	-2%	32	5%	6%	.
CC(=O)Nc1cnc(-c2ccccc2O)cn1	-21%	?	24	-11%	?	.
O=c1[nH]c2ccccc2n1C1CCN(C(c2cccc3ccccc23)c2nnnn2Cc2ccccc2)CC1 (centres undefined)	8.2µM*	12µM*	?	?	?	.
Cc1cc(C=C2C(=O)N(C)C(=S)N(C)C2=O)c(C)n1-c1cccnc1	?	?	-68*	16%	6%	1%
CN(C)[C@@H]1C(=O)C(C(N)=O)=C(O)[C@@]2(O)C(=O)C3=C(O)c4c(O)ccc(Cl)c4[C@@](C)(O)C3C[C@@H]12 (some centres undefined)	23µM*	?	-12	?	?	12%
CCN(CC)C(=O)c1ccc(NC(=O)CSc2nnnn2-c2cc(OC)ccc2OC)cc1	?	?	0	-22%	0%	-29%
CCCCCCn1c(=O)c(C(=O)Nc2c(C)n(C)n(-c3ccccc3)c2=O)c(O)c2ccccc21	6.5µM*	5.2µM*	17	-15%	?	-14%
O=c1[nH]sc2cc(F)ccc12	2.3µM*	1.8µM*	-108*	?	?	8%
Cc1c(C(=O)NCc2nccs2)cnn1-c1ncc2c(n1)-c1ccccc1CC2	21µM*	9.2µM*	.	.	.	.
CC(C)(C)n1nnnc1C(c1ccnc2ccccc12)N1CCC2(CC1)C(=O)NCN2c1ccccc1 (centres undefined)	?	?	-9	5%	-1%	.
S=C(N1CCCCCC1)N1CC1	-7%	2%	6	0%	-2%	.
Cc1cc(OC(=O)CCNC(=O)OC(C)(C)C)c2c3c(c(=O)oc2c1)CCC3	21µM*	?	-10	-14%	-12%	?
CC12CCC3C(CCC4(O)CC(O)CCC34C=O)C1(O)CCC2C1=CC(=O)OC1 (centres undefined)	7.3µM*	10µM*	?	1.5µM*	1.6µM*	.
CCCCCCn1c(=O)c(C(=O)Nc2ncccc2O)c(O)c2ccccc21	5.2µM*	5.2µM*	10	-3%	5%	?
N#CSCC(=O)N1c2ccccc2CCc2ccccc21	7.3µM*	5.8µM*	-51*	23µM*	?	?
SMILES	TDP1 cell noCPT	DT40 TDP1 CPT	IL1B secr inh	HT1080 IDH1KD tx	HT1080NT lethal	ELG1 repair inh
Oc1ccc2c3c1OC1c4[nH]c5ccccc5c4C[C@@]4(O)C(C2)N(CC2CC2)CC[C@]314 (some centres undefined)	?	?	-64*	?	?	13%
Cc1ccc([C@H]2C[C@H](n3cc(C4CC4)nn3)[C@@H](O)CN2Cc2cccs2)cc1	?	-31%	11	-9%	-1%	.
CC(C)CN1CC[C@@]2(CCCN(C(=O)Oc3ccccc3)C2)C1	-11%	4%	.	.	.	.
C=C1C=C(C(F)F)n2ncc(C(=O)NCc3ccccc3F)c2N1	11µM*	?	.	.	.	.
COC(=O)NC(=S)Nc1ccccc1NC(=S)NC(=O)OC	?	21µM*!	18	.	.	.
CCN1C[C@]2(CO)CC[C@H](OC)[C@@]34C2[C@H](OC)[C@@](O)(C13)[C@@]1(O)C[C@H](OC)[C@H]2C[C@@H]4[C@@H]1[C@H]2OC	2%	25%	3	0%	10%	29%
CCc1ccc(N2C(=O)NC(=O)/C(=C\C=C\c3ccco3)C2=O)cc1	3.3µM*	3.7µM*	-96*	-12%	0%	?
C=C(COC(=O)CCC(=O)O)CC1CC(O)[C@]2(C)OC3CC4OC5C[C@]6(C)O[C@]7(C)CCC8OC9C[C@]%10(C)OC%11C(C)=CC(=O)OC%11CC%10OC9C[C@@H](C)C8OC7CC6O[C@]5(C)C/C=C\C4OC3CC2O1 (some centres undefined)	?	13µM*	-5	-10%	-23%	14%
CCCSc1ncc(Cl)c(C(=O)N(Cc2ccccc2)c2ccc(OC)cc2)n1	4.6µM*	7.3µM*	.	.	.	.
C[C@]12CC[C@H]3C(=CCc4cc(O)ccc43)[C@@H]1CCC2=O	?	?	0	-21%	?	?
CN(C[C@H](Cc1ccccc1)N(C[C@H](c1ccccc1)N(CCc1ccccc1)N=O)N=O)N=O	16µM*	?	-18	-5%	8%	-1%
CCOC(=O)c1ccc(NC(c2ccc(N(C)C)cc2)P(=O)(OC(C)C)OC(C)C)cc1 (centres undefined)	29µM*	?	9	-30%	-22%	-20%
COC(=O)C1=CO[C@@H](C)[C@@H]2CN3CC[C@]4(C(=O)Nc5c4ccc(OC)c5OC)[C@H]3C[C@H]12	-7%[9.04 µM]	8%[9.04 µM]	.	.	.	.
CC(C)CCOP(=O)(c1ccc(N(C)C)cc1)C(O)c1ccccc1 (centres undefined)	?	?	14	2%	-10%	0%
CC1=CC(=O)OC2CC3OC4C[C@@H](C)C5OC6CC7O[C@]8(C)C/C=C\C9OC%10CC%11OC(CC(C)CO)CC(O)[C@]%11(C)OC%10CC9OC8C[C@]7(C)O[C@]6(C)CCC5OC4C[C@]3(C)OC12 (some centres undefined)	21µM*	18µM*	-8	9%	-2%	-9%
CCCCn1c(=O)c(C(=O)Nc2ccccn2)c(O)c2ccccc21	4.1µM*	3.3µM*	37	5%	0%	1%
CCS(=O)(=O)CCSP(=O)(OC)OC	-1%	0%	1	1%	-6%	.
